# Compound activity from PubChem.
# ERa SRC1 inh – ER-alpha (human) coactivator binding inhibition; 86,000 tested, 1.7% active; TR-FRET ER-alpha LBD / SRC-1 peptide, estradiol-bound; AID 629; P03372; inhibition, % at 25.6 µM; in the data active = inhibition above about 50%;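 also: 0% = receptor plus peptide control and 100% = peptide only without receptor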
# Target sequence (P03372 whole entry, looked up, the tested form may be a part): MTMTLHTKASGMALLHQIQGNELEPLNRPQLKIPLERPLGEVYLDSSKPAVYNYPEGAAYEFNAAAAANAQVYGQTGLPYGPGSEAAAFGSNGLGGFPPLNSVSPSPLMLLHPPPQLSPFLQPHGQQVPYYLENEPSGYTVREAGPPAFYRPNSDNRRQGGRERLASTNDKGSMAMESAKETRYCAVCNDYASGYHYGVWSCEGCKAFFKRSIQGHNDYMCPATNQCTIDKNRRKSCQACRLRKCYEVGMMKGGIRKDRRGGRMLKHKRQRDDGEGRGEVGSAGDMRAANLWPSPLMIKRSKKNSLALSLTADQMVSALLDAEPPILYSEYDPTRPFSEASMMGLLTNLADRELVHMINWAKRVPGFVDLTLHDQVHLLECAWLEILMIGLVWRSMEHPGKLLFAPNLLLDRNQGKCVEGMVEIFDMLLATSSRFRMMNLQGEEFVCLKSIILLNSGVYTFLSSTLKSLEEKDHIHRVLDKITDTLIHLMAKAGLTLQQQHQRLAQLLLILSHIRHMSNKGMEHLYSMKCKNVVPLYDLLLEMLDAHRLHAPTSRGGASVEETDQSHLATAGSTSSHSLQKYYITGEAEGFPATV
# ERa SRC1 pot – ER-alpha (human) coactivator binding potentiation; AID 639; 86,000 tested, 1.3% active; coactivator binding (% of control), % at 25.6 µM; TR-FRET ERalpha-LBD/SRC-Cy5 coactivator binding, 2 h; 100 = basal binding, no effect; P03372; in the data active = activity above about 200%;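 also: binding measured in presence of low estradiol as agonist stimulus; 0% = peptide alone without receptor and 100% = receptor with peptide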
# MRP-1 activ – MRP-1 activation; H69AR cells + doxorubicin, viability rescue, CellTiter-Glo; viability increase, % at 10 µM; 140,000 tested, 0.61% active; AID 799;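 active = viability gain under doxorubicin at or above a set limit, the compound median plus 3 SD, cut at about 4.7% in these data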;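 also: MRP-1 overexpressing cells given doxorubicin 25 µM after compound pretreatment; 18-22 h compound pretreatment then 72 h with doxorubicin before readout; 0% = doxorubicin-only wells and 100% = vehicle-treated cells without doxorubicin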
# ERb SRC1 inh – ER-beta (human) coactivator binding inhibition. 86,000 tested, 1.3% active. AID 633. inhibition, % at 25.6 µM. TR-FRET ER-beta LBD / SRC1-Cy5 peptide binding; receptor agonist-loaded with 1 µM estradiol. Q92731;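 active = compounds whose percent inhibition of the receptor-coactivator binding signal exceeds about 50% in the single-dose screen, limit read from the data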;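 also: 0% = receptor plus peptide wells without compound and 100% = peptide-only wells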
# MRP resist rev – MRP-mediated drug resistance reversal. 85,000 tested, 0.04% active. differential viability (reversal), % at 10 µM. H69AR cells + 2 uM doxorubicin, CellTiter-Glo, 72 h;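 active = viability drop by adding the cancer drug above about 55%, with treated viability meeting a 40% cutoff, limit read from the data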;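 also: viability without doxorubicin minus viability with 2 µM doxorubicin for each compound; larger differential means the compound sensitizes cells more to doxorubicin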
# The depositor's hits bear a star; x = not tested or not shown; [ ] = dose if it differs, or a comment. In the library only some 2.7% were active in any assay of this set; here they are far more common.
SMILES,ERa SRC1 inh,ERa SRC1 pot,MRP-1 activ,ERb SRC1 inh,MRP resist rev
O=C(NC(=S)N1CCc2ccccc21)c1ccccc1Br,x,x,1,x,x
O=C(OC(C(=O)NCC1CCCO1)c1ccc(F)cc1)c1ccco1 (centres undefined),-1,113,-2,-2,-6
O=C(CN1C(=O)/C(=C\C=C\c2ccccc2)SC1=S)Nc1ccc(F)cc1,x,x,-1,x,x
Cc1ccc(S(=O)(=O)NCC(=O)OCC(=O)Nc2ncc(Cl)cc2Cl)cc1,57*[fluorescence artefact?],69,-3,42,8
Cc1cccc(-n2nnc(C(=O)Nc3ccc(F)cc3)c2N)c1,63*[fluorescence artefact?],70,1,37,1
Cc1nc2sccn2c1-c1nc(C2CC2)c(C(=O)c2ccc3c(c2)NC(=O)CO3)s1,61*,67,x,53*[fluorescence artefact?],-5
CCOC(=O)C1CCCN(C(=O)c2ccc(CS(=O)(=O)c3ccc(C)cc3)o2)C1 (centres undefined),36,66,-1,55*,8
CCn1c(SCC(=O)c2ccc(O)c(O)c2)nnc1-c1ccccc1OC,22,78,1,54*,-35
Cc1ccc(C2=NN3C(C(=O)c4ccccc4)Oc4ccccc4C3C2)cc1 (centres undefined),x,x,-1,x,x
N#Cc1c(C(F)(F)F)cc(-c2cccc(Cl)c2)[nH]c1=O,x,x,-1,x,x
O=C1COc2ccc(C(=O)c3ccccc3C(=O)O)cc2N1,x,x,1,x,x
CCC1(C)NC(=O)N(CC(=O)Nc2sc3c(c2C(N)=O)CCC3)C1=O (centres undefined),76*,22,0,83*[fluorescence artefact?],2
CCn1c(NC(=O)Nc2cccc(C)c2C)cc2sccc21,x,x,-4,x,x
CC1(C)CCCN(C(=O)c2coc(=O)c(Br)c2)C1,90*[fluorescence artefact?],14,-6,83*,-24
Cn1c(=O)cc(SCC(=O)NCc2cccnc2)c2ccccc21,-3,113,-2,-16,-2
Cn1c(-c2ccc3nc(N)sc3c2)nc2cc(N)ccc21,64*[fluorescence artefact?],27,-4,54*[fluorescence artefact?],3
CC(CCc1ccccc1)NC(=O)CN1CCN(Cc2ccc(Cl)cc2)C1=O (centres undefined),1,110,7.3*,-7,-9
COc1ccc(C(=O)NCc2ccccc2)cc1S(=O)(=O)N1CCCc2ccccc21,x,x,5.4*,x,x
Cc1nnc(N/N=C/c2cccc(OCc3ccc(Cl)c(Cl)c3)c2)n1N,x,x,-2,x,x
O=C(Nc1ncc(Cc2ccccc2Cl)s1)c1ccc(-c2cccc([N+](=O)[O-])c2)o1,x,x,5.2*,x,x
CCN1C(=O)/C(=C2\C=Cc3ccccc3N2CC)SC1=S,x,x,-3,x,x
COc1ccccc1N1CSC2=C(C#N)C(c3ccc(SC)cc3)CC(=O)N2C1 (centres undefined),64*[fluorescence artefact?],45,-5,61*[fluorescence artefact?],-7
Cc1ccc(CCN2CC(C(=O)NCCCN3CCCCCC3)CC2=O)cc1 (centres undefined),17,917*[fluorescence artefact?],-2,58*[fluorescence artefact?],-7
COc1ccc(-c2nc3ccccc3o2)cc1NC(=O)c1ccc(Br)o1,20,257*[fluorescence artefact?],-1,1,-21
O=C(Cc1ccc(Br)cc1)OCC(=O)N1CCc2ccccc2C1,x,x,3,x,x
SMILES,ERa SRC1 inh,ERa SRC1 pot,MRP-1 activ,ERb SRC1 inh,MRP resist rev
COC(=O)c1ccc(S(=O)(=O)N2C3CCC2CC(NC(=O)NC2CCCCC2)C3)cc1 (centres undefined),15,83,-2,58*[fluorescence artefact?],2
CC/C(=N\NC(=O)c1cc(C)nc2ccccc12)c1ccc(C)s1,x,x,-2,x,x
COc1cc2nc(NC(=O)c3ccc(Cl)cc3)[nH]c(=O)c2cc1OC,22,99,0,-3,1
Cc1ccc(OCc2ccc(C(=O)N3CCOCC3)cc2)cc1C,-25,59,0,-12,1
CCC(C)(C(=O)Nc1ccccc1C)N(C(=O)CNC(C)=O)c1ccccc1C (centres undefined),x,x,-1,x,x
C/C(=N/OCC(=O)NCCCCCCNC(=O)CO/N=C(/C)c1cccs1)c1cccs1,x,x,-3,x,x
COc1cc(C2CC(=O)N3CN(c4ccccc4C)CSC3=C2C#N)cc(OC)c1OC (centres undefined),9,253*[fluorescence artefact?],-4,5,-5
CCN1CCc2nc(NC(=O)CC(c3ccccc3)c3ccccc3)sc2C1,38,282*[fluorescence artefact?],-3,11,2
O=C(O)C1C2C=CC3(CN(Cc4ccco4)C(=O)C13)O2 (centres undefined),98*[fluorescence artefact?],111,-2,-1,6
Cc1nn(CC(=O)NCc2cccc3ccccc23)c(=O)c2ccccc12,-27,257*[fluorescence artefact?],-4,-9,-2
O=c1c2ccccc2nc(CSc2ncnc3nc[nH]c23)n1-c1cccc(C(F)(F)F)c1,4,79,-1,-1,1
O=S(=O)(NCc1csc(-c2cccnc2)n1)c1cccs1,71*,45,-3,39,-3
COc1ccc(C(=O)NC(NC(=O)c2ccc(OC)c(OC)c2)c2ccccc2F)cc1OC,x,x,-2,x,x
Cc1ccsc1/C=N/NC(=O)C1CC(=O)N(c2ccccc2)C1 (centres undefined),x,x,-1,x,x
N=C1C(c2nc(-c3ccc(Cl)cc3)cs2)=C(O)CN1CCCN1CCOCC1,48,143,-2,29,0
COc1ccc(/C=N/Nc2cc(C)nc(NS(=O)(=O)c3ccc(C)cc3)n2)cc1,x,x,-4,x,x
CC(=O)C1=C(C)NC(SCC(=O)c2ccc(F)cc2)=C(C#N)C1c1ccco1 (centres undefined),-2,107,-2,2,4
CCCOc1ccccc1C1NC(=O)NC(C)=C1C(=O)OCCOC (centres undefined),-5,117,-3,-1,4
O=C(N/N=C/c1ccc([N+](=O)[O-])s1)c1cccc(Br)c1,76*[fluorescence artefact?],62,-6,5,-14
O=C1[C@@H]2[C@H](Cc3ccc(O)cc3)N[C@]3(C(=O)Nc4ccccc43)[C@@H]2C(=O)N1c1ccc(F)cc1,-5,101,5.7*,-6,11
O=c1c2ccccc2nc2n1CC/C2=C/N1CCN(c2cccc(C(F)(F)F)c2)CC1,70*[fluorescence artefact?],59,-2,100*[fluorescence artefact?],-20
COC(=O)c1cc(NC(=O)CC2SC(=Nc3ccccc3)N(CCc3c[nH]c4ccccc34)C2=O)cc(C(=O)OC)c1 (centres undefined),x,x,-6,x,x
Cc1cccc(N2CCN(C(=O)Cc3ccc(-n4c(=O)[nH]c5ccsc5c4=O)cc3)CC2)c1C,x,x,3,x,x
COc1ccc(Cl)cc1NC(=O)C(C)Sc1n[nH]c(N)n1 (centres undefined),-4,108,0,0,5
Cc1noc(/C=C/N(C)C)c1S(=O)(=O)N1CCCC(C(=O)NC2CCCCC2C)C1 (centres undefined),3,111,8.6*,-1,-6
Cn1c(=O)[nH]c(=O)c2c1nc(CN1CCN(c3ccc(F)cc3)CC1)n2CCc1ccccc1,-21,399*[fluorescence artefact?],-3,-6,13
Cc1cccc(C)c1NC(=O)CSc1nnc(-c2ccco2)c(-c2ccco2)n1,84*[fluorescence artefact?],11,-2,83*[fluorescence artefact?],-11
O=C(CS(=O)(=O)c1cn(Cc2ccc(Cl)cc2)c2ccccc12)N1CCCC1,12,86,-1,51*[fluorescence artefact?],-3
COCCN(CCOC)S(=O)(=O)c1ccc(C(=O)Nc2nc(-c3ccncc3)cs2)cc1,9,211*,-2,3,-3
COc1ccc(S(=O)(=O)Oc2ccc3c(c2)O/C(=C\c2cccnc2)C3=O)cc1,-7,97,-3,7,-22
